# Assay outcomes deposited in PubChem BioAssay by National Center for Advancing Translational Sciences (NCATS).
# An excerpt weighted towards active compounds, which were near 9.2% of everything screened.
# ELG1 genotox: inducers of genotoxicity in HEK293T ELG1-luciferase cells. HEK293T ELG1-luciferase reporter, luminescence, 16 h. Potency, µM (highest dose often 46 µM), for inactives: at the highest dose activity change, positive = activation, usual class: activators. 330,000 tested, 1.3% active. AID 504466; further: % of control where 0% means no effect; nearly all actives have a fitted effect of over 60% in size
#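 Genotoxicity was scored as increased ELG1-luciferase reporter signal, measured by ONE-Glo luminescence (30 min, room temperature). Compound or vehicle exposure of the HEK293T reporter cells lasted 16 hr at 37°C.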
# SMN2 splice up: enhancers of SMN2 splice variant expression; HEK293 SMN2-luciferase splicing reporter, luminescence, 30-36 h; Potency, µM (top dose mostly 46.1 µM), for inactives: at the top dose activity change, positive = activation, most hits filed as activators; 210,000 tested, 2.8% active; AID 1458; further: % of control where 0% means no effect; nearly all actives have a fitted effect of over 55% in size
#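 HEK293 cells carry an SMN2 minigene-luciferase reporter in which exon 7 inclusion puts luciferase in frame. Cells were seeded at 2000 cells/well, attached for 10-12 hours, then exposed to compounds for 30-36 hours at 37C before ONE-Glo luminescence.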
# ELG1 DNA repair: inhibitors of ELG1-dependent DNA repair in HEK293T cells. HEK293T ELG1-luciferase reporter, luminescence, 16 h; DNA damage induced by 5-fluorouridine. Potency, µM (highest dose often 46.1 µM), inactives show at the highest dose activity change, negative = inhibition, most hits filed as inhibitors. 330,000 tested, 2.3% active. AID 504467; further: on the % scale 0 is the no-effect control and ±100 the full control effect; nearly all actives have a fitted effect of over 55% in size
#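 Reporter activity after DNA damage by 5-fluorouridine is monitored. Compound-treated cells incubate 16 hr at 37 °C, then ONE-Glo is added for 30 min before luminescence reading.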
# NPC1 promoter act: activates the NPC1 promoter; Huh7 NPC1 promoter luciferase reporter, 24 h; Potency, µM (series often up to 9.22 µM), inactives show at the highest dose activation, most hits filed as activators; 320,000 tested, 2.4% active; further: % of control where 0% means no effect; nearly all actives have a fitted effect of over 60% in size
#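 Stably transfected Huh7 (NPC1 promoter→luciferase), 1500 cells/well in Opti-MEM + 10% FBS, 2 h settle, then compound 24 h at 37 °C. Luminescence after 10 min with Amplite reagent.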
# Rab9 prom act: Rab9 promoter activation; Huh7 Rab9 promoter-luciferase reporter, luminescence, 24 h; Potency, µM (doses to about 9.22 µM), for the others: top-dose activation, negative = inhibition, most hits filed as activators; 320,000 tested, 2.8% active; AID 485297; further: % of control where 0% means no effect; nearly all actives have a fitted effect of over 60% in size
#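 Measured in stably transfected Huh7 cells bearing a Rab9 promoter–luciferase construct: 24 h compound treatment at 37 °C, followed by luminescence detection.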
# FLuc modulator: firefly luciferase modulation, counter-screen for miR-21 project; purified FLuc, Km substrates, luminescence inhibition; Potency, µM (doses to about 57.5 µM), for the others: at the top dose activity change, negative = inhibition, usual class: inhibitors; P08659; AID 588342; 360,000 tested, 6.9% active;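 further: plate controls were vehicle for no effect and reference inhibitor for full effect; nearly all actives have a fitted effect of over 55% in size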
# Target sequence (P08659 whole entry, looked up): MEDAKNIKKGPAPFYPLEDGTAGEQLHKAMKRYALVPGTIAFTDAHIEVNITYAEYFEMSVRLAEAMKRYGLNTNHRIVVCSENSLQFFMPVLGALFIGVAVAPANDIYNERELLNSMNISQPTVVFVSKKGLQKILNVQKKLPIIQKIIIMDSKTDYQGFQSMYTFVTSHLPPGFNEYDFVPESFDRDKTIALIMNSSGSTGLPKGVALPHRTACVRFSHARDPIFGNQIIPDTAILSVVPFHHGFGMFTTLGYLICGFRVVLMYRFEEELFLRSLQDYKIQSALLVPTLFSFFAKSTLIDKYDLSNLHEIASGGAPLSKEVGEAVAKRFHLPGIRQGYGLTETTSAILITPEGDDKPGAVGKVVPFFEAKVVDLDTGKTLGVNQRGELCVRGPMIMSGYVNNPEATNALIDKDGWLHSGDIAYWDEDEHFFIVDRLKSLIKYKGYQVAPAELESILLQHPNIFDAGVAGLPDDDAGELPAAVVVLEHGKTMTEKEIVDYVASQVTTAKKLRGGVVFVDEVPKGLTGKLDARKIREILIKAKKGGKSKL
#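 Biochemical qHTS of compounds, final roughly 60 µM downward over six points, against 10 nM purified firefly luciferase using Km concentrations of substrates (10 uM D-luciferin, 10 uM ATP) in Tris acetate pH 7.5 buffer; luminescence output.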
# * = called active by the depositor; ? = inconclusive; · = not tested or not shown. The call rests on the fitted dose curve; in most records, active means well fitted curve in the direction sought with a large enough effect; inconclusive means small, poorly fitted or top-dose-only effect, or another doubt; inactive means no such curve, though single readings can be large; an effect the other way counts as inactive or inconclusive. Potency means the concentration at half of the fitted maximal effect.
SMILES,ELG1 genotox,SMN2 splice up,ELG1 DNA repair,NPC1 promoter act,Rab9 prom act,FLuc modulator
Cc1cc(=O)n2[nH]c(N)c(N=Nc3ccccc3F)c2n1,-9%,-21%,-7%,-4%,-1%,?
CCCNC(=O)C(Cc1ccc(C(F)(F)F)cc1)NC(=O)c1ccc(C#N)cc1 (stereo not given),1%,·,0%,2%,-5%,2%
O=C(Nc1ccccc1O)c1ccc([N+](=O)[O-])cc1,-4%,·,27%,?,29%,-18%
CN1CCc2c(sc(NC(=O)C3COc4ccccc4O3)c2C(N)=O)C1 (stereo not given),23µM*,·,?,?,?,-11%
COc1ccc(-c2cn3c(n2)sc2cc(C(=O)NC4CCCc5ccccc54)ccc23)cc1 (stereo not given),·,·,·,·,·,-1%
COC(=O)C1=C(C)NC(=O)NC1c1cn(-c2ccccc2)nc1-c1ccc(OC)c(Cl)c1 (stereo not given),·,·,·,·,·,-2%
O=C(Nc1cccs1)Nc1ccc(Br)cc1F,1%,0%,?,1%,-1%,12µM*
CCN1CCN(Cc2nc3cc(NC(=O)c4cc(OC)c(OC)c(OC)c4)ccc3n2CC)CC1,·,·,·,·,·,-7%
C=CCc1ccc(OCCCOc2ccc(C(=O)O)cc2)c(OC)c1,3%,15%,?,15%,5%,11µM*
CCOC(=O)c1cc(-c2ccc(F)cc2)nc2c1c(=O)[nH]c(=O)n2Cc1ccccc1,?,·,29%,-4%,0%,0%
CCn1c(COc2ccc(OC)cc2)nc2ccccc21,17%,1%,?,?,?,13µM*
CCCC(=O)C1=C(c2cccc(OC)c2)N(C(=O)CCC)n2c(C)nnc2S1,·,·,·,·,·,2%
CCc1c(C)nc2cc(-c3ccc(OC)c(OC)c3)nn2c1N1CCC(C)CC1,4%,13%,?,-3%,-17%,2%
Cc1ccc(-n2c(C)csc2=N)cc1,5.2µM*,11µM*,?,3.2µM*,2µM*,5.4µM*
COc1ccc(S(=O)(=O)N2CCC(C(=O)NCCC(=O)Nc3nccs3)CC2)cc1,0%,·,8%,0%,-2%,0%
Nc1c2c(nc3ccc(Br)cc13)N(Cc1ccccc1)CC2,-2%,-16%,-6%,0%,0%,17µM*
O=C(Nc1ccc2c(c1)C(=O)OC2)c1ccc(C(F)(F)F)cc1,8%,·,0%,9%,9%,4%
CCOC(=O)c1cc(-c2ccc(F)cc2)n(CCC(=O)NC2CCC(C)CC2)c1C (stereo not given),·,·,·,·,·,-7%
COc1ccc(C2CC(=O)C=C(NCc3ccccc3)C2)cc1 (stereo not given),-3%,·,-16%,-11%,1%,1%
CC(=O)c1sc(NC(=O)C(C)(C)C)nc1C,2%,-8%,16%,-2%,1%,-2%
OC[C@H]1O[C@@H]2O[C@H]3[C@H](O)[C@@H](O)[C@@H](O[C@H]4[C@H](O)[C@@H](O)[C@@H](O[C@H]5[C@H](O)[C@@H](O)[C@@H](O[C@H]6[C@H](O)[C@@H](O)[C@@H](O[C@H]7[C@H](O)[C@@H](O)[C@@H](O[C@H]8[C@H](O)[C@@H](O)[C@@H](O[C@H]1[C@H](O)[C@H]2O)O[C@@H]8CO)O[C@@H]7CO)O[C@@H]6CO)O[C@@H]5CO)O[C@@H]4CO)O[C@@H]3CO,·,-7%,·,·,·,·
C=CCOC(=O)C(C#N)c1nc2ccccc2nc1N1CCN(c2ccccc2OCC)CC1 (stereo not given),-5%,12%,15µM*,-2%,1%,3%
Cc1ccc(O)c(NC(=O)c2noc(C(C)C)c2[N+](=O)[O-])c1,?,29%,?,-2%,-3%,19µM*
O=C(CSc1ccc(Cl)cc1)Nc1cccc(-c2nc3ccccc3[nH]2)c1,20%,2.8µM*,?,16%,?,-7%
Cc1nn(-c2ccc(Br)cc2)c(=O)c2ccccc12,23%,·,?,?,2.8µM*,8.5µM*
CC1CN(C(=O)Nc2ccc3c(c2)OCO3)CC(C)O1 (stereo not given),?,25%,?,27%,27%,17µM*
Cc1cccc(NC(=O)CSc2nnc3[nH]c(=O)cc(C)n23)c1C,·,·,·,·,·,1%
CN1C(=O)c2cccc(NCCCN3C(=O)c4ccccc4C3=O)c2C1=O,4%,8%,8%,0%,-2%,0%
Nc1ccc(-c2nc3ncccc3o2)c(O)c1,?,·,?,2.8µM*,4µM*,12µM*
